Bioassay records from PubChem BioAssay.
IL1B secr inh = inflammasome signaling inhibition, IL-1 beta readout. THP-1 LPS/ATP IL-1B secretion, AlphaLISA, 16 h; stronger effect = lower value. activity change, % at 57.5 µM. actives 4.7% (n = 360,000); in the data active = activity change below about -50%; inconclusive = mostly about -30% to -49%
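THP-1 cells pretreated 1 hr with compounds (up to 57.5 uM final), then stimulated with LPS (250 ng/mL final) plus ATP (1.25 mM final); secreted IL-1B measured by AlphaLISA after 16 hr, decreased signal indicating inhibition.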
TDP1 cell noCPT = qHTS for Inhibitors of human tyrosyl-DNA phosphodiesterase 1 (TDP1): qHTS in cells in absence of CPT; DT40 Tdp1-/- hTDP1 cells, no CPT, ATP luminescence, 48 h; Potency, µM (titrated, usually from 46.2 µM), for inactives: top-dose activity change, negative = growth inhibition, most hits filed as inhibitors; actives 15% (n = 420,000); also: potency is read from the fitted curve at half-maximal effect; nearly all actives have a fitted effect of over 55% in size
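Growth kinetics read by CellTiter-Glo luminescence after ≥48 hr at 37 °C. Cells: DT40 Tdp1-/- stably carrying human TDP1, 400 per well, compound exposure in the absence of CPT (DMSO vehicle).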
VP16 counter = counter-screen for ROR gamma inhibitors: Gal4-VP16 reporter | Drosophila S2 Gal4-VP16 UAS-luciferase, luminescence, 20 h | Potency, µM (series often up to 53.6 µM), for the others: at the highest dose activity, negative = inhibition, actives largely listed as inhibitors | actives 3.5% (n = 310,000);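 also: Gal4-VP16 expression switched on by copper sulfate through the metallothionein promoter; potency is read from the fitted curve at half-maximal effect; nearly all actives have a fitted effect of over 50% in size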
ELG1 DNA repair = ELG1-dependent DNA repair inhibition | HEK293T ELG1-luciferase reporter, luminescence, 16 h; DNA damage induced by 5-fluorouridine | Potency, µM (top dose mostly 46.1 µM), inactives show top-dose activity change, negative = inhibition, usual class: inhibitors | actives 2.3% (n = 330,000); also: potency is read from the fitted curve at half-maximal effect; nearly all actives have a fitted effect of over 55% in size
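In this reporter screen, reduction of luminescence relative to DMSO vehicle indicated activity. Compounds and 5-fluorouridine were added together to 2,000 cells per well, incubated for 16 hr at 37 °C, then developed with ONE-Glo.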
RORg inh = blocks mouse ROR gamma transcriptional activity | Potency, µM (series often up to 53.6 µM), for inactives: at the top dose activity change, negative = inhibition, actives largely listed as inhibitors | Drosophila S2 Gal4-RORgamma UAS-luciferase reporter, 20 h | actives 5.4% (n = 310,000) | P51450; also: potency is read from the fitted curve at half-maximal effect; nearly all actives have a fitted effect of over 60% in size
Target sequence (P51450 whole entry, looked up, the tested form may be a part): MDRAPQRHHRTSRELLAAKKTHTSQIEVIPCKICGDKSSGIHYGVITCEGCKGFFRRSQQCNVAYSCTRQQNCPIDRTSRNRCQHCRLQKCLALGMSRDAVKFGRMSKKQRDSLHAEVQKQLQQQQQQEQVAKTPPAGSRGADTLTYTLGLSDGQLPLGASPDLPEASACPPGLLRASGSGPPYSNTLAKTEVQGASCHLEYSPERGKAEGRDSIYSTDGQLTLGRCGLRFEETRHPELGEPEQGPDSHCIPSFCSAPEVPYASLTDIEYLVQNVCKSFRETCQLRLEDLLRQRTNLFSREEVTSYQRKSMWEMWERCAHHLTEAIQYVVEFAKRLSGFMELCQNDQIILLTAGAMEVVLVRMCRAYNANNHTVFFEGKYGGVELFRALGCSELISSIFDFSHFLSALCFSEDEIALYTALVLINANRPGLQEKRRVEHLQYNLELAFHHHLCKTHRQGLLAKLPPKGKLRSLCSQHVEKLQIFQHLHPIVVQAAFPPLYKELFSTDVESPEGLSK
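Drosophila Schneider cells stably carrying a metallothionein-driven Gal4 DBD–ROR gamma fusion and a UAS-Photinus luciferase reporter were exposed to compound for 1 hr, then induced with copper sulfate (700 uM final) for 20 hr at ambient temperature before luminescence reading.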
DT40 TDP1 CPT = growth inhibition of DT40 Tdp1-/-;hTDP1 cells with camptothecin (screen for TDP1 inhibitors); chicken DT40 Tdp1-/-;hTDP1 cells + 20 nM CPT, ATP luminescence, 48 h; Potency, µM (top dose mostly 46.2 µM), inactives show at the top dose activity change, negative = growth inhibition, most hits filed as inhibitors; actives 12% (n = 420,000); also: potency is read from the fitted curve at half-maximal effect; nearly all actives have a fitted effect of over 55% in size
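Chicken DT40 Tdp1-/- cells complemented with human TDP1, 400 cells/well, exposed to compounds plus 20 nM camptothecin for at least 48 h at 37 C; viability read as ATP content by CellTiter-Glo luminescence.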
An asterisk follows results filed as active; i = inactive; ? = inconclusive; · = no result shown; [ ] = another dose, or the depositor's remark. The list is not random: actives were taken first. Their share in the collection is about 21%. Unless noted, calls follow the shape of the dose curve; as a rule, active = well fitted curve in the direction sought with a large enough effect; inconclusive = small, poorly fitted or top-dose-only effect, or another doubt; inactive = no such curve, though single readings can be large; an effect the other way counts as inactive or inconclusive. % is scaled to controls: 0 for no effect and ±100 for the full control effect.

SMILES | IL1B secr inh | TDP1 cell noCPT | VP16 counter | ELG1 DNA repair | RORg inh | DT40 TDP1 CPT
O=C(CCc1c[nH]c2ccccc12)OCc1cccc([N+](=O)[O-])c1 | 6 | -13% | 9% | -4% | 3% | -9%
Cc1cccc(C)c1NC(=O)NC1CC2CCC(C1)N2Cc1cccs1 (stereo not given) | -12 | -1% | -13% | 18% | 33% | 1%
CCOc1cc(C=O)ccc1OS(=O)(=O)c1ccc(NC(C)=O)cc1 | 22 | 18µM* | 7% | -1% | 24% | ?
CCOC(=O)c1c(S(=O)(=O)N2CCC(C)CC2)c(C)n(C)c1C | -11 | -18% | 0% | 0% | -8% | -14%
CC(C)(C)c1ccc(C(=O)NC(=S)NNC(=O)COc2ccccc2)cc1 | 78 | 16µM* | 2.8µM* | ? | 2.5µM* | 13µM*
CCOC(=O)c1cc(S(=O)(=O)N2CCN(c3ccccc3OC)CC2)[nH]n1 | · | -17% | · | · | · | -15%
COC(=O)C1=C(C)NC(=O)/C1=C\c1cc(C)n(-c2ccccc2F)c1C | -114* | ? | 5% | ? | -5% | 2%
CN(C)c1ccc(/C=C/c2ccccn2)cc1 | · | 4.5µM* | · | · | · | 1.4µM*
CCn1c(SCC(=O)NC2(C#N)CCCCC2)nc2ccccc2c1=O | 10 | 6% | · | -7% | · | 8%
COc1ccccc1OCCn1c(NC(=O)c2ccc(Cl)cc2)nc2ccccc21 | · | -5% | · | · | · | -9%
CCN(C(=O)CSc1nc(-c2ccccc2)no1)c1cccc(C)c1 | · | 1.5µM* | · | · | · | 1.6µM*
CC1(C)Cc2c(cnn2-c2ccccc2)C(=O)/C1=N\NC(=O)c1ccccc1O | -4 | -10% | 7% | -19% | 28% | 5%
COc1cc(C2C(Oc3ccccc3C)C(=O)N2Cc2ccc(F)cc2)cc(OC)c1OC (stereo not given) | 28 | ? | 1% | -12% | ? | 1%
COc1ccccc1-n1cc(CN2CCc3onc(-c4ccc(Br)cc4)c3C2=O)nn1 | -24 | ? | · | · | · | ?
Cc1ccc(S(=O)(=O)N2CCCCC2)cc1C(=O)N(C)CCOc1ccccc1 | 1 | -13% | -2% | -3% | 15% | -25%
COc1cc(NC(=O)c2cc(-c3ccccc3)on2)cc(OC)c1OC | -14 | 13µM* | -3% | ? | -15% | ?
Cc1ccc(S(=O)(=O)Nc2ccccc2F)cc1C(=O)N1CCN(c2ccccc2O)CC1 | 24 | -10% | · | -3% | · | -15%
CC(C)/C=N/Nc1nc(-c2ccc(Br)cc2)cs1 | -29 | 16µM* | -28% | ? | ? | 23µM*
Cc1nc(NC(C)c2ccccc2)sc1C(=O)Nc1ccccc1 (stereo not given) | -52* | -21% | -9% | 8% | -6% | ?
CCn1c(C)c(/C=N/Nc2nc3ccccc3s2)c2ccccc21 | ? | 18µM* | ? | -2% | 5µM* | 18µM*
CCc1nc2ccc(C(=O)NCc3ccc(OC)cc3)cn2c1N(CC)CCN(C)C | -11 | -14% | · | · | · | 2%
COc1ccc(S(=O)(=O)N2CCCCCC2)cc1C(=O)N(C)CCOc1ccccc1 | -5 | 18µM* | · | -1% | · | ?
O=c1[nH]c2cc3c(cc2cc1CN(Cc1nnnn1C1CCCC1)C1CCCC1)OCCO3 | -7 | 26µM* | 18% | 13µM* | 41% | 16µM*
COc1ccc(NC(=O)Nc2nnc(N(CC(C)C)CC(C)C)s2)c(OC)c1 | · | 18µM* | · | · | · | ?
COc1ccc2[nH]c(=O)c(CN(Cc3cccs3)Cc3nnnn3C(C)(C)C)cc2c1 | -8 | 23µM* | 6%[0.365 µM] | ? | 29% | ?
SMILES | IL1B secr inh | TDP1 cell noCPT | VP16 counter | ELG1 DNA repair | RORg inh | DT40 TDP1 CPT
COc1cc(S(=O)(=O)Nc2ccc(C)cc2)ccc1N=Cc1c(C)c(C#N)c(=O)n(C)c1O | 1 | 13µM* | 8% | 17% | 11% | ?
COc1ccc(C(=O)c2cn(Cc3cccc(C)c3)c3cc4c(cc3c2=O)OCCO4)cc1OC | · | 21µM* | · | · | · | ?
CC(C)c1ccc(N=C2N=C(N)c3ccccc32)cc1 | -96* | ? | 5% | ? | -7% | ?
FC(F)Oc1cccc(NC(=S)N2CCN(c3ccccn3)CC2)c1 | -14 | 7% | -7% | -12% | 7.1µM* | -14%
CC(=O)CSc1ccc(-c2nc3cc(C)c(C)cc3[nH]2)cn1 | -82* | ? | 1% | -3% | -8% | ?
Cc1cc(C)c(C#N)c(SCC(=O)c2ccccc2)n1 | -12 | -46% | -7% | -9% | 2% | 16µM*
COc1ccc(NC(=O)COC(=O)CCC2CCCCC2)cc1 | -3 | -15% | · | ? | · | -2%
CCOC(=O)c1c(C)[nH]c(C)c1S(=O)(=O)N1CCCCC1 | -1 | 5% | -13% | 16% | 5% | 8%
CCN(CC)S(=O)(=O)c1ccc(C)c(NC(=O)COC(=O)CN2C(=O)NC(C)(C)C2=O)c1 | 3 | -13% | · | 8% | · | -5%
Cc1cc(S(=O)(=O)Nc2ccc3cn[nH]c3c2)c(C)cc1Cl | 16 | 4.6µM* | -10% | -5% | 31% | -30%
CC(=O)C[n+]1cccc(Br)c1 | · | 0% | · | · | · | 6%
Cc1nc2cnc(OCc3ccccc3)nc2n(CCc2ccccc2)c1=O | · | ? | -5% | · | ? | ?
CCOC(=O)c1c(C)[nH]c(C(=O)OCC(=O)NC(C)(C)C)c1C | -10 | 18µM* | -13% | 0% | 16% | ?
Cc1ccc2c(c1)c1c(c(=O)n(-c3cccc(Cl)c3)c(=O)n1CC(=O)NCC1CCCO1)n2C (stereo not given) | · | -21% | · | · | · | -22%
